# Screening data as filed in PubChem.
# hcDAF12 agonist: activators of H. contortus DAF-12 nuclear receptor; activation, % at 6.8 µM; HEK293 hcDAF-12 lit1-tk-luc reporter, luminescence; 0% DMSO, 100% Δ7-dafachronic acid; AID 652067; 1.4% of 370,000 active;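 active = activation above the mean of all tested compounds plus 3 SD, cut at about 5.5% in these data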
# DAX1 inh-1: inhibitors of DAX1 repression of SF-1 activated StAR promoter; 1.1% of 370,000 active; AID 652010; inhibition, % at 6.8 µM; HEK293T StAR-luciferase reporter, SF-1/DAX-1 repression relief;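 active = inhibition above the mean over all tested compounds plus 3 SD, cut at about 3.6% in these data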;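 also: higher inhibition means more luminescence from relief of DAX-1 repression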
# hgDAF12 agonist: activates the H. glycines DAF-12 receptor ligand-binding domain; activation, % at 6.8 µM; 1.8% of 370,000 active; HEK293 GAL4-hgDAF12 UAS-luciferase reporter, agonist luminescence; normalized to butyrate control;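 active = activation above a cutoff set at the mean of all screened compounds plus 3 SD, cut at about 10% in these data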
# DAX1 inh-2: NR0B1 (DAX1) inhibition; P51843; HEK293 Gal4-DAX1 luciferase reporter, luminescence; inhibition, % at 6.75 µM; 0.99% of 340,000 active;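 active = inhibition above the mean over all tested compounds plus 3 SD, cut at about 4.2% in these data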;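 also: inhibition shows as a rise in luminescence from relieved DAX1 repression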
# ssDAF12 agonist: activates DAF-12 receptor from parasite S. stercoralis; activation, % at 6.8 µM; HEK293 ssDAF-12/GRIP1 lit1-tk-luc reporter, luminescence; % of 3 µM dafachronic acid response; AID 652126; 1% of 370,000 active;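 active = activation above the mean over all tested compounds plus 3 SD, cut at about 0.9% in these data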
# FXN GAA850 act: increases GAA850 frataxin promoter reporter activity | HEK293 lucGAA850 FXN promoter luciferase reporter, 24 h; percent of 10 µM SAHA response | activation, % at 6 µM | 0.56% of 360,000 active;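 active = activation above the average of all compounds screened plus 3 SD, cutoff fixed separately per campaign, cut at about 7.5% in these data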
# LXRb hcDAF ctr: activates human LXR-beta, counter-screen for hcDAF-12 agonists; 3,400 tested, under 10 active; shares compounds with hcDAF12 agonist; AID 743027; activation, % at 6.8 µM; HEK293 Gal4-LXR tk-luc reporter, luminescence, 24 h; normalized: DMSO 0%, positive control 100%;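 active = mean percent activation of the reporter above a cutoff set as the average over tested compounds plus their standard deviation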
# Target sequence (P55055 whole entry, looked up, the tested form may be a part): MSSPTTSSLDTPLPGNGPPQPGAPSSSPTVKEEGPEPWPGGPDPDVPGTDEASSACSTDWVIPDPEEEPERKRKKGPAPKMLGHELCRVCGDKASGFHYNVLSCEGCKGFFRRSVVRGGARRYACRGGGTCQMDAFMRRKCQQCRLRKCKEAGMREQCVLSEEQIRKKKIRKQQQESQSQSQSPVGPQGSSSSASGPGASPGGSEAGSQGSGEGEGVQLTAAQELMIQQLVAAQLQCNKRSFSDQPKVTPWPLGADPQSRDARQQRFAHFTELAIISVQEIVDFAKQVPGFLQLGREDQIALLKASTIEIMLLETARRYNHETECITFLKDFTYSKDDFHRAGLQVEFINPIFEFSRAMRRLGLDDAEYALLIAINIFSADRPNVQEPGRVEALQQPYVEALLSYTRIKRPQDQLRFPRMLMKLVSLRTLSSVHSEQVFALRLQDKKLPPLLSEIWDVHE
# hcDAF12 ag: hcDAF-12 agonism, confirmation assay; shares compounds with hcDAF12 agonist; HEK293 hcDAF-12 lit1-tk-luc reporter, luminescence; % of Δ7-dafachronic acid response; activation, % at 6.8 µM; 61% of 3,400 active; AID 743032;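 active = mean activation across triplicate tests above the threshold derived from the earlier primary screen, cut at about 5.5% in these data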
# hgDAF12 conf: hgDAF-12 agonism, confirmation assay; 80% of 3,300 active; AID 743050; activation, % at 6.8 µM; shares compounds with hgDAF12 agonist; HEK293 GAL4-hgDAF12 luciferase reporter, agonist mode; percent of butyrate response;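 active = mean activation over triplicate wells above the hit cutoff derived from the earlier primary screen, cut at about 11% in these data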
# LXRb DAF12 ctr: counter-screen for DAF-12 agonists: agonists of human LXR-beta. HEK293 Gal4-LXR luciferase reporter, 24 h. shares compounds with hgDAF12 agonist. 3,300 tested, under 10 active. activation, % at 6.8 µM;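 active = mean activation of the triplicate above a set limit carried over from the primary screen, none filed active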
# A number is an active result; i = inactive; nt = no result given. Only some compounds are listed: those with a hit (about 4.5% of all), similar ones and a draw of the others.
SMILES,hcDAF12 agonist,DAX1 inh-1,hgDAF12 agonist,DAX1 inh-2,ssDAF12 agonist,FXN GAA850 act,LXRb hcDAF ctr,hcDAF12 ag,hgDAF12 conf,LXRb DAF12 ctr
CNC(C)C#Cc1ccc2oc3cc(C)c(C)cc3c(=O)c2c1 (configuration not stated),i,i,i,i,i,i,nt,nt,nt,nt
O=C(N/N=C/c1ccc(Br)s1)c1ccccn1,8.2,4.5,14.3,i,i,i,i,i,13.5,i
Cn1c(NC(=O)/C=C/c2ccccc2)cc(=O)n(C)c1=O,10.5,i,i,4.8,1.3,i,i,6.3,nt,nt
Cc1ccc(NC(=O)c2ccccc2O)cc1,10,i,20,i,2.1,i,i,8.3,17,i
C(=N\Nc1nnnn1-c1ccccc1)/c1ccncc1,i,i,i,i,i,i,nt,nt,nt,nt
CSc1nc2ccc(NC(=O)c3ccccn3)cc2s1,10,3.9,16,i,1.3,i,i,7.8,17,i
Clc1cccc(-c2nnc(-c3ccccc3)o2)c1,14.3,i,15.8,i,1.9,i,i,11.4,22.8,i
CCC(=O)Nc1ccc(Br)cn1,i,i,i,i,i,i,nt,nt,nt,nt
Cc1c(C(C)(C)C)sc(=NC(=O)c2ccccc2O)n1C,6.9,i,14.2,i,i,i,i,14.1,15.5,i
COc1ccc(NCC(=O)N/N=C/C=C\c2ccccc2)cc1,7.6,i,i,i,i,i,i,i,nt,nt
CN(C)c1nc(OCCOC(=O)COc2ccc(Cl)cc2Cl)nc(N(C)C)n1,i,i,i,i,i,i,nt,nt,nt,nt
COC(=O)c1cc(N=Nc2c(C)[nH]c3ccccc23)cc(C(=O)OC)c1,i,i,i,i,i,i,nt,nt,nt,nt
Cc1c(-c2ccc(Br)cc2)nc2ccccn12,8.4,4.0,14.7,i,1.4,i,i,7.5,15.3,i
CN(CCOc1ccc(Cl)cc1)CC(=O)Nc1ccc(OC(F)F)cc1,i,i,i,i,i,i,nt,nt,nt,nt
CN(C)c1cc2c3ccccc3n(C)c2cc1N,7.6,i,i,i,i,i,i,i,nt,nt
COc1cccc(C2=Nc3cccc4cccc(c34)N2)c1,11.4,i,i,i,i,i,i,i,nt,nt
COc1ccc(-c2cc(-c3ccc(C)cc3)n[nH]2)c(O)c1,6.9,i,13.1,5.8,i,i,i,i,nt,nt
COC(=O)[C@]12C[C@H](CC(=O)N3CCC(c4ccccc4)CC3)C(=O)N(CCc3ccc(OC)c(OC)c3)C1=C[C@H](COCc1ccccc1)O[C@@H]2C,i,i,i,nt,i,nt,nt,nt,nt,nt
O=C(Cn1cc([N+](=O)[O-])cn1)NCCc1nc2ccccc2[nH]1,i,i,i,i,i,i,nt,nt,nt,nt
COc1ccc(Cc2c(-c3cccc(Cl)c3)nc3ccc(Br)cn23)c(C)c1,i,i,i,nt,i,nt,nt,nt,nt,nt
Cc1nc2ccc(NC(=O)c3cc(Cl)ccn3)cc2s1,7.0,i,16,i,i,i,i,5.8,15,i
CCCCN1CCS(=O)(=O)N(Cc2cn(Cc3ccc(C)cc3)nn2)C(C(=O)OC)C1 (configuration not stated),i,i,i,nt,i,nt,nt,nt,nt,nt
COc1ccc2nc(NC(=O)c3cnccn3)sc2c1,8.6,3.6,15,i,1.1,i,i,i,15,i
Cn1c(CNc2ccc(Br)cc2)nc2ccccc21,12,i,14,4.7,1.4,i,i,11,18,i
O=C(Cn1cnc2ccccc2c1=O)N1CCN(Cc2ccc(F)cc2)CC1,i,i,i,nt,i,nt,nt,nt,nt,nt
